The list shows a part of the results. The true hit rate is not given.
B1: HC1318 (peptide)
chain: CAPLPPPKSPAGNASASA
B2: HC1421 (peptide)
chain: CAFGYGAKDVAGNASASA
B3: HC256 (peptide)
chain: CAAYQVRNSTAGNASASA
B4: HC1099 (peptide)
chain: CAEDLVNLLPAGNASASA
B5: HC2123 (peptide)
chain: CAEAVVCCSMAGNASASA
B6: FS-2143 (peptide)
chain: CARHKRVGTLAGNASASA
B7: FS-2675 (peptide)
chain: CARHGRDLYRAGNASASA
B8: FS-2557 (peptide)
chain: CARHYRNVFHAGNASASA
B9: FS-1895 (peptide)
chain: CARHKRVHSGAGNASASA
B10: FS-1824 (peptide)
chain: CARHKRWHFIAGNASASA
B11: FS-1719 (peptide)
chain: CARHYRWALGAGNASASA
B12: FS-2023 (peptide)
chain: CARHKRTIPMAGNASASA
B13: FS-3254 (peptide)
chain: CARHKRIPPEAGNASASA
B14: FS-2027 (peptide)
chain: CARHYRSNSPAGNASASA
B15: FS-2942 (peptide)
chain: CARHQRTENIAGNASASA
B16: HC33 (peptide)
chain: CAMEECEQHLAGNASASA
B17: HC2171 (peptide)
chain: CAEDVTSTWVAGNASASA
B18: HC2455 (peptide)
chain: CAEHEVPCHRAGNASASA
B19: FS-2593 (peptide)
chain: CARRKKALEIAGNASASA
B20: FS-2512 (peptide)
chain: CARRARGADAAGNASASA
B21: HC1496 (peptide)
chain: CAVAIKSLTEAGNASASA
B22: FS-2777 (peptide)
chain: CARRKKSGRGAGNASASA
B23: FS-2368 (peptide)
chain: CARRARSAPAAGNASASA
B24: FS-3050 (peptide)
chain: CARRKKSLSEAGNASASA
B25: FS-2514 (peptide)
chain: CARRKKSAPAAGNASASA
B26: FS-2513 (peptide)
chain: CARRARVTDAAGNASASA
B27: HC1059 (peptide)
chain: CAVTSPLTTSAGNASASA
B28: HC2232 (peptide)
chain: CAEVVTSTEVAGNASASA
B29: HC498 (peptide)
chain: CALPCSFTTLAGNASASA
B30: HC1978 (peptide)
chain: CAETTTPCSGAGNASASA
B31: HC318 (peptide)
chain: CAGHRMAWDMAGNASASA
B32: HC942 (peptide)
chain: CATGLTHIDAAGNASASA
B33: HC2333 (peptide)
chain: CAERPCHRPSAGNASASA
B34: HC1152 (peptide)
chain: CAWICEVLSDAGNASASA
B35: HC290 (peptide)
chain: CARRHIDLLVAGNASASA
B36: HC2187 (peptide)
chain: CAEVFTSTWVAGNASASA
B37: FS-409 (peptide)
chain: CADKSRSPRSAGNASASA
B38: FS-520 (peptide)
chain: CAYIERSPRSAGNASASA
B39: HC1239 (peptide)
chain: CAGSQLPCEPAGNASASA
B40: HC1634 (peptide)
chain: CANWAVRTKLAGNASASA
B41: FS-1697 (peptide)
chain: CARERRGREQAGNASASA
B42: FS-2134 (peptide)
chain: CAREKRGGETAGNASASA
B43: FS-2008 (peptide)
chain: CAREKRSNSQAGNASASA
B44: FS-1889 (peptide)
chain: CAREKRSISDAGNASASA
B45: FS-2257 (peptide)
chain: CARFARMIEQAGNASASA
B46: FS-2207 (peptide)
chain: CAREKRAKIKAGNASASA
B47: FS-1850 (peptide)
chain: CAREKRAAEQAGNASASA
B48: HC1017 (peptide)
chain: CAQHLPYIEQAGNASASA
B49: FS-2915 (peptide)
chain: CAREKRRSADAGNASASA
B50: FS-2006 (peptide)
chain: CAREKKSNSPAGNASASA
B51: FS-3147 (peptide)
chain: CARAPRSSSQAGNASASA
B52: FS-2908 (peptide)
chain: CAREARVVSDAGNASASA

Biological target: furin, P09958
Test: furin cleavage Z-score vs untreated control; higher = more cleavage, active = 3.5 or more, inactive = 1 or less, 8 variable residues between constant flanks
Method in brief: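 Sequencing of released DNA, tagged with adapters by PCR, gave read counts used as abundance. That DNA was freed when purified furin cut N-terminally bead-bound 8-mer peptides fused to a cDNA oligonucleotide, in 0.01 ml reactions at 1:10 enzyme:substrate in 50 mM HEPES pH 7.5 with CaCl2 and NaCl, lasting 7.5, 15 or 30 min. The cleavage Z-score was the lowess-adjusted log count versus furin-free reactions, scaled by median absolute deviation.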

Sequence of furin, P09958 (P09958 whole entry): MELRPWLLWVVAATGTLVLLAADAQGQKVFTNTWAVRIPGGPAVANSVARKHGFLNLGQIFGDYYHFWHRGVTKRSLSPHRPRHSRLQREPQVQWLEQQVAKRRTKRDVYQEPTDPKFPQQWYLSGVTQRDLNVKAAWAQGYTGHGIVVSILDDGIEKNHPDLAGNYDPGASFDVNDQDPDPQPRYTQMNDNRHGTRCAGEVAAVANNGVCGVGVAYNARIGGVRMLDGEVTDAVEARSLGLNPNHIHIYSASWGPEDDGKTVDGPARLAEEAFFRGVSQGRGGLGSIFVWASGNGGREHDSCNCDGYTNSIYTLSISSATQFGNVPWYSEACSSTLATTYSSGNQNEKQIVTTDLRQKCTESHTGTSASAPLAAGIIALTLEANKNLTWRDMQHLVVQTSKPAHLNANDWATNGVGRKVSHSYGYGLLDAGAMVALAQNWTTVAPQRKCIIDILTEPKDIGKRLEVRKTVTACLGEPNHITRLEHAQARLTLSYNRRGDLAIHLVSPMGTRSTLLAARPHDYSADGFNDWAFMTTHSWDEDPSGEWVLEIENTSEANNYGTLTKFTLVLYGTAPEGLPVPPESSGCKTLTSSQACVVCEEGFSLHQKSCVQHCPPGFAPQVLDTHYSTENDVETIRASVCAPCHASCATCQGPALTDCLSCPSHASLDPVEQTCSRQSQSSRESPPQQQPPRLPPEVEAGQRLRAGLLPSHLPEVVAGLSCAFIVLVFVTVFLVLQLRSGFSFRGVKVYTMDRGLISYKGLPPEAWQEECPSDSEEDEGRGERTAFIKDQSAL

Sequence	furin cleavage Z-score (7.5 min)	furin cleavage Z-score (15 min)	furin cleavage Z-score (30 min)
B1	-0.389 (inactive)	0.488 (inactive)	-0.355 (inactive)
B2	0.651 (inactive)	1.8	1.24
B3	-0.996 (inactive)	-1.12 (inactive)	-0.888 (inactive)
B4	0.711 (inactive)	1.96	0.196 (inactive)
B5	-0.484 (inactive)	0.759 (inactive)	0.473 (inactive)
B6	0.0898 (inactive)	0.0513 (inactive)	2.38
B7	1.82	4.66 (active)	6.11 (active)
B8	1.27	2.18	5.01 (active)
B9	-1.2 (inactive)	-0.376 (inactive)	-0.241 (inactive)
B10	2.19	2.25	4.89 (active)
B11	-0.124 (inactive)	3.28	3.44
B12	6.33 (active)	8.53 (active)	8.43 (active)
B13	0.983 (inactive)	0.356 (inactive)	0.464 (inactive)
B14	1.06	-1.02 (inactive)	-0.217 (inactive)
B15	-1.07 (inactive)	-2.42 (inactive)	-0.236 (inactive)
B16	-0.264 (inactive)	1.94	0.732 (inactive)
B17	0.61 (inactive)	-0.472 (inactive)	0.123 (inactive)
B18	0.493 (inactive)	1.57	2.02
B19	0.898 (inactive)	1.66	1.58
B20	2.72	3.57 (active)	4.42 (active)
B21	0.199 (inactive)	0.138 (inactive)	0.903 (inactive)
B22	0.0968 (inactive)	0.171 (inactive)	1.92
B23	10.3 (active)	10.4 (active)	8.53 (active)
B24	4.99 (active)	7.01 (active)	7.62 (active)
B25	4.51 (active)	6.24 (active)	5.54 (active)
B26	0.594 (inactive)	0.414 (inactive)	0.64 (inactive)

Sequence	furin cleavage Z-score (7.5 min)	furin cleavage Z-score (15 min)	furin cleavage Z-score (30 min)
B27	-0.539 (inactive)	-0.0107 (inactive)	-0.218 (inactive)
B28	-0.0344 (inactive)	0.123 (inactive)	-0.271 (inactive)
B29	0.311 (inactive)	0.0716 (inactive)	0.261 (inactive)
B30	0.473 (inactive)	0.124 (inactive)	-0.446 (inactive)
B31	-0.464 (inactive)	-0.574 (inactive)	-0.169 (inactive)
B32	-0.972 (inactive)	-0.954 (inactive)	0.105 (inactive)
B33	1.21	-1.94 (inactive)	1.34
B34	0.155 (inactive)	0.346 (inactive)	0.769 (inactive)
B35	1.11	0.566 (inactive)	1.2
B36	0.575 (inactive)	-0.109 (inactive)	-0.829 (inactive)
B37	6.8 (active)	6.47 (active)	6.46 (active)
B38	1.05	2.95	3.61 (active)
B39	-0.324 (inactive)	-2.36 (inactive)	0.573 (inactive)
B40	1.9	0.613 (inactive)	-0.705 (inactive)
B41	0.641 (inactive)	1.84	1.15
B42	-0.448 (inactive)	0.845 (inactive)	1.95
B43	6.55 (active)	8.6 (active)	7.52 (active)
B44	9.34 (active)	11.3 (active)	8.9 (active)
B45	1.16	3.39	3.53 (active)
B46	-1.38 (inactive)	0.0659 (inactive)	0.59 (inactive)
B47	7.93 (active)	9.37 (active)	8.96 (active)
B48	-0.597 (inactive)	-0.486 (inactive)	-0.755 (inactive)
B49	2.47	1.11	0.11 (inactive)
B50	-0.648 (inactive)	-0.595 (inactive)	-1.15 (inactive)
B51	1.17	1.52	0.934 (inactive)
B52	-1.38 (inactive)	-0.98 (inactive)	-0.486 (inactive)
